Structures are written as SMILES. Results filed as inconclusive are left out. Some structures have more than one record in an assay (separate samples or runs), and their calls can disagree. Calls of active or inactive are those of the source. Unless noted, calls follow the shape of the full dose curve.

Experiment [1] is described as follows: Nuclear factor erythroid 2-related factor 2/antioxidant responsive element (Nrf2/ARE) small molecule agonists: qHTS cell viability counter screen in human keratinocytes (AID 1919968; active = well fitted curve in the direction sought with a large enough effect in the repeat runs; an effect the other way counts as inactive or inconclusive; also: nearly all actives have a fitted effect of over 55% in size). In a few lines: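 Stably transfected HaCaT (KeratinoSens), 1,500/well. Test agents in DMSO were applied for 23 h, 37 C/5% CO2. CellTiter-Fluor was incubated 1 h before the fluorescence read.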
For orientation: In qHTS, concentration-response curves come from the screen itself.

For experiment [2], the target named is Gonadotropin-releasing hormone receptor (Homo sapiens) (UniProt P30968). The experiment can be described thus: Human gonadotropin-releasing hormone receptor (GnRHR) small molecule agonists, calcium flux assay in GnRHR-HEK293 cells (AID 1920063). Also: nearly all actives have a fitted effect of over 35% in size. In a few lines:
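Stable human GnRHR HEK293 line. 18 h plating, then calcium dye for 1 h at 37 C. Agonist-mode compound addition from DMSO stocks; fluorescence monitored 3 min.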
(In general: A change in cytosolic calcium serves as a functional read-out for many receptors and channels.)

The target of experiment [3] is KiSS-1 receptor (Homo sapiens) (UniProt Q969F8). The experiment can be described thus: Human kisspeptin (KISS1R) small molecule agonists, calcium flux assay in KISS1R-HEK293 cells (AID 1920064; active = well fitted curve in the direction sought with a large enough effect in the repeat runs; an effect the other way counts as inactive or inconclusive). An outline of the steps:
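After overnight (18 h) culture at 37 C/5% CO2, human KISS1R-HEK293 cells received calcium dye for 1 h, then test compound; emission at 540 nm (excitation 480 nm) was tracked for 3 min.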

The nature of experiment [4]: G protein-coupled receptor (GPCR) small molecule agonists, calcium flux assay: HEK293 wild type cell line counter screen (AID 1920065). In a few lines:
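Following 18 h incubation at 37 C/5% CO2, plates got calcium dye for 1 h; compounds, ATP or DMSO were then pinned in and fluorescence followed kinetically (480/540 nm).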

The nature of experiment [5]: p53 small molecule agonists, cell-based qHTS assay with human liver microsomes: qHTS cell viability counter screen (AID 1963579). Also: nearly all actives have a fitted effect of over 45% in size. In a few lines: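 p53RE-bla cells (4,000/well) were pre-incubated 5 h at 37 C, then given compounds in DMSO plus human liver microsomes (0.5 mg/mL final) and NADPH (0.5 mg/mL final) for 16 h at 37 C. Viability was read by CellTiter-Glo luminescence.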

Experiment [6] can be described thus: p53 small molecule agonists, cell-based qHTS assay with rat liver microsomes: qHTS cell viability counter screen (AID 1963580). Also: nearly all actives have a fitted effect of over 45% in size. In a few lines:
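Rat liver microsome (0.5 mg/mL final) and NADPH (0.5 mg/mL final) co-incubation with compounds for 16 h at 37 C on HCT-116 p53RE-bla cells; cytotoxicity taken from intracellular ATP luminescence.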

Experiment [7] is described as follows: p53 small molecule agonists, cell-based qHTS assay: qHTS cell viability counter screen (AID 1963581). Also: nearly all actives have a fitted effect of over 45% in size. An outline of the steps: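 qHTS counter screen: 16 h compound exposure at 37 C of p53RE-bla HCT-116 cells (4,000 per well, seeded 5 h prior), cell viability by ATP luminescence.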
Experiment [8] in a line: cAMP Responsive Elements (CRE) small molecule agonists, cell-based qHTS assay (AID 1963590). An outline of the steps:
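Test agents in DMSO were incubated 3 h at 37 C/5% CO2 with CRE-bla HEK 293T cells seeded 18 h earlier; LiveBLAzer B/G FRET substrate was added and read after 2 h at room temperature.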

The nature of experiment [9]: cAMP Responsive Elements (CRE) small molecule antagonists, cell-based qHTS assay (AID 1963591; active = well fitted inhibition curve with a large enough effect in the signal ratio in the repeat runs, not every such curve was filed as active; the % refers to the signal ratio). In a few lines: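 Reporter line CRE-bla HEK 293T in dialyzed-FBS DMEM; cells preincubated 18 h, treated 3 h with compound plus NKH477 (0.25 uM final); LiveBLAzer FRET, 2 h RT.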
In experiment [10] the target is Beta-2 adrenergic receptor (Homo sapiens) (UniProt P07550). The experiment can be described thus: Adrenergic beta2 receptor (ADRB2) small molecule antagonists, cell-based qHTS assay (AID 1963592). Also: series mostly up to about 92 µM; nearly all actives have a fitted effect of over 50% in size. An outline of the steps:
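Assay format: CHO-ADRB2 cells, 18-20hr seeding at 37C/5% CO2, then compound plus 1nM isoproterenol agonist mix for 0.5hr RT. Homogeneous time-resolved fluorescence cAMP detection after 1hr, expressed as 665/615 nm ratio.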

Experiment [11] has the same target. The experiment can be described thus: Adrenergic beta2 receptor (ADRB2) small molecule agonists, cell-based qHTS assay (AID 1963593).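 Also: CHO cells stably overexpressing human ADRB2.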 An outline of the steps: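 CHO cells stably over-expressing ADRB2 were plated overnight at 37C, then dosed with compounds plus a stimulation mix containing 100uM IBMX and 25uM Ro-20-1724 for 0.5hr at room temperature. cAMP was measured by HTRF competition, 1hr.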

Experiment [12] addresses D(2) dopamine receptor (Homo sapiens) (UniProt P14416). The experiment can be described thus: Dopamine D2 receptor (DRD2) small molecule agonists, cell-based qHTS assay (AID 1963594). Also: nearly all actives have a fitted effect of over 35% in size. An outline of the steps: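 cAMP accumulation in DRD2-HEK293 cells measured by HTRF after 1 h detection; compounds added 10 min before NKH477 (200nM […]) forskolin-analogue stimulation, 30 min at room temperature, with Ro20-1724 present at 0.1 mM final.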

Experiment [13] shares this target. The experiment in a line: Dopamine D2 receptor (DRD2) small molecule antagonists, cell-based qHTS assay (AID 1963595; active = well fitted inhibition curve with a large enough effect in the signal ratio in the repeat runs, with a control signal flat; the % refers to the signal ratio). An outline of the steps:
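Readout: HTRF cAMP, cAMP-d2 competing with cellular cAMP for anti-cAMP cryptate, read after 1 h. Cells: DRD2-HEK293. Conditions: 0.1 mM Ro20-1724, 12 nM quinpirole, 200 nM NKH477, 30 min RT.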

Experiment [14] is described as follows: p53 small molecule agonists, cell-based qHTS assay with rat liver microsomes (AID 1963578). In a few lines: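 p53RE-bla cells were exposed to compounds together with rat liver microsomes (0.5 mg/mL final) and NADPH (0.5 mg/mL final) for 16 h at 37 C, then read by LiveBLAzer beta-lactamase fluorescence after 2 h at room temperature.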
Experiment [15] can be described thus: p53 small molecule agonists, cell-based qHTS assay (AID 1963582; active = well fitted activation curve with a large enough effect in the signal ratio in the repeat runs, not every such curve was filed as active; the % refers to the signal ratio). In a few lines:
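Measured: fluorescence from cleaved LiveBLAzer substrate. System: p53RE-bla cells, 16 h compound treatment at 37 C, 2 h substrate step at room temperature.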

The target in experiment [16] is 5-hydroxytryptamine receptor 2A (Homo sapiens) (UniProt P28223). The experiment in a line: 5-hydroxytryptamine receptor 2A (HTR2A) small molecule antagonists, cell-based qHTS assay (AID 1963586). Also: nearly all actives have a fitted effect of over 45% in size. Also: potency is read from the fitted curve at half-maximal effect. In a few lines:
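CHO cells stably expressing human HTR2A were plated for 18 h at 37 C, then loaded with calcium dye for 1 h. Compounds were preincubated 5 min at room temperature before DOI (4 nM solution) was added. Kinetic fluorescence was read for 3 min.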

Experiment [17] shares this target. The experiment in a line: 5-hydroxytryptamine receptor 2A (HTR2A) small molecule agonists, cell-based qHTS assay (AID 1963587). Also: nearly all actives have a fitted effect of over 30% in size. Also: potency is read from the fitted curve at half-maximal effect. An outline of the steps:
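Kinetic calcium-flux fluorescence (2 min, 1 sec intervals) after compound addition in agonist mode. HTR2A-CHO cells were cultured 18 h, then dye-loaded 1 h at 37 C.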

In experiment [18] the target is Muscarinic acetylcholine receptor M1 (Homo sapiens) (UniProt P11229). The experiment can be described thus: Cholinergic receptor muscarinic 1 (CHRM1) small molecule antagonists, cell-based qHTS assay (AID 1963588). Also: nearly all actives have a fitted effect of over 40% in size. Also: potency is read from the fitted curve at half-maximal effect. An outline of the steps: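 Compounds were tested at 15 concentrations in three independent runs. Dye-loaded CHRM1-CHO cells were exposed 5 min at room temperature before stimulation by acetylcholine added at 50nM. Intracellular calcium was read kinetically on FDSS for 3 min.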
Muscarinic acetylcholine receptor M1 (Homo sapiens), sequence (P11229 whole entry, looked up): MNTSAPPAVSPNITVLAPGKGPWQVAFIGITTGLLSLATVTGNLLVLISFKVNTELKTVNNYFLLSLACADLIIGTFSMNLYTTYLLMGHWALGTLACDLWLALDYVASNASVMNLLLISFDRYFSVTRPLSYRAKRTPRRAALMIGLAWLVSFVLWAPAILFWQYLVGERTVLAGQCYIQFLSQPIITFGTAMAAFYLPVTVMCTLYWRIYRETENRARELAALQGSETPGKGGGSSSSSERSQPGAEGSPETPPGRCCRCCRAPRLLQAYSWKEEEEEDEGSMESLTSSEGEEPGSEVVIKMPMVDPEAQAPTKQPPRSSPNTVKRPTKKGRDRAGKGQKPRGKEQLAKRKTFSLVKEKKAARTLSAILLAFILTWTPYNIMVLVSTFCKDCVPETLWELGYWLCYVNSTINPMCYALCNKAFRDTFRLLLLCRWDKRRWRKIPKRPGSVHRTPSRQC

For experiment [19] the target is unchanged. The experiment in a line: Cholinergic receptor muscarinic 1 (CHRM1) small molecule agonists, cell-based qHTS assay (AID 1963589). Also: nearly all actives have a fitted effect of over 35% in size. In a few lines: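 Kinetic fluorescence (1 s intervals) of calcium-sensitive dye in human M1 CHO cells after compound addition; cells pre-incubated 18 h at 37 C/5% CO2 and dye-loaded 1 h.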
A short description of experiment [20]: p53 small molecule agonists, cell-based qHTS assay with human liver microsomes (AID 1963577). An outline of the steps:
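p53RE-bla reporter cells were pre-incubated 5 h at 37 C, then treated with compounds plus human liver microsomes (0.5 mg/mL final) and NADPH (0.5 mg/mL final) for 16 h at 37 C. Beta-lactamase activity was read by LiveBLAzer fluorescence after 2 h at room temperature.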

Gonadotropin-releasing hormone receptor (Homo sapiens), sequence (P30968 whole entry, looked up): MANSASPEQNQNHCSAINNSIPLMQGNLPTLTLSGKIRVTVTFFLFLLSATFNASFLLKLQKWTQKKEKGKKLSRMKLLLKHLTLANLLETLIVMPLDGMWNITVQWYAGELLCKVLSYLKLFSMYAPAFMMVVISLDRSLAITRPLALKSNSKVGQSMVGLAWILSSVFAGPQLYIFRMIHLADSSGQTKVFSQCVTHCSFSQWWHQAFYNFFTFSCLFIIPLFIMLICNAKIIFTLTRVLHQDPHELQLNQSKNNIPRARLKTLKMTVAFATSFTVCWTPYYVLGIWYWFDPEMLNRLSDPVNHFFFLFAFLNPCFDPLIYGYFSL
KiSS-1 receptor (Homo sapiens), sequence (Q969F8 whole entry, looked up): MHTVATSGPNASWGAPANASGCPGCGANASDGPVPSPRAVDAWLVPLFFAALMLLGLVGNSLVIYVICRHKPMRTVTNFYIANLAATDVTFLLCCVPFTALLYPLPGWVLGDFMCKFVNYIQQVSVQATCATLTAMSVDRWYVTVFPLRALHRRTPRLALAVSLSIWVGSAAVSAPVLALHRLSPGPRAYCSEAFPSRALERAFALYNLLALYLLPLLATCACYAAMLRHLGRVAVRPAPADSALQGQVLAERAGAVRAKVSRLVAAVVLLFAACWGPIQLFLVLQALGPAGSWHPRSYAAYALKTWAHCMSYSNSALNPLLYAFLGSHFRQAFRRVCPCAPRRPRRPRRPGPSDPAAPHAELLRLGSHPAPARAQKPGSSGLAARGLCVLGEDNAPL
5-hydroxytryptamine receptor 2A (Homo sapiens), sequence (P28223 whole entry, looked up): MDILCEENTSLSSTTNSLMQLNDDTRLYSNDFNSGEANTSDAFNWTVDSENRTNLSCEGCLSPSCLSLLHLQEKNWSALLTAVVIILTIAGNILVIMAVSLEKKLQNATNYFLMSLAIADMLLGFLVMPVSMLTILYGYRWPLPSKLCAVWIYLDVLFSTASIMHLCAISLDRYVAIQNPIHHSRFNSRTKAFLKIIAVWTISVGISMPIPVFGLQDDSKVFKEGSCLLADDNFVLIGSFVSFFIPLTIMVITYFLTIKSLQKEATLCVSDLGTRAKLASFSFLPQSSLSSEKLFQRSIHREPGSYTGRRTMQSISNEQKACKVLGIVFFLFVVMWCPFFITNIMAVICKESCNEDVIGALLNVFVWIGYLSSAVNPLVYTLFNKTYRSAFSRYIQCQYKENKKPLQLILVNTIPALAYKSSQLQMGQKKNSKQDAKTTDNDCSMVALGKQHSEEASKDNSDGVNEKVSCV
D(2) dopamine receptor (Homo sapiens), sequence (P14416 whole entry, looked up): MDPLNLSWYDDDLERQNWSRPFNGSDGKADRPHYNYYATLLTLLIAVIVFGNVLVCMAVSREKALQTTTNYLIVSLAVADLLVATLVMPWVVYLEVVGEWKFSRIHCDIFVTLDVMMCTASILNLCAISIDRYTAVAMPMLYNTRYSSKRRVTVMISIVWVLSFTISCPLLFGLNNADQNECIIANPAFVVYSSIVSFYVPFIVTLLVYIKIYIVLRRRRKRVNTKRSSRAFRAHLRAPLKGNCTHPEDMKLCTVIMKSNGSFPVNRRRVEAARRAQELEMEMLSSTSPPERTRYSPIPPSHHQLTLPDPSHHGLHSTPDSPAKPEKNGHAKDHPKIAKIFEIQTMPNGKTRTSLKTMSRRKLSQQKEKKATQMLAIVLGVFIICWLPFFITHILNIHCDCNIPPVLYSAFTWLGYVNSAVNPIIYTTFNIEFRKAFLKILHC
Beta-2 adrenergic receptor (Homo sapiens), sequence (P07550 whole entry, looked up): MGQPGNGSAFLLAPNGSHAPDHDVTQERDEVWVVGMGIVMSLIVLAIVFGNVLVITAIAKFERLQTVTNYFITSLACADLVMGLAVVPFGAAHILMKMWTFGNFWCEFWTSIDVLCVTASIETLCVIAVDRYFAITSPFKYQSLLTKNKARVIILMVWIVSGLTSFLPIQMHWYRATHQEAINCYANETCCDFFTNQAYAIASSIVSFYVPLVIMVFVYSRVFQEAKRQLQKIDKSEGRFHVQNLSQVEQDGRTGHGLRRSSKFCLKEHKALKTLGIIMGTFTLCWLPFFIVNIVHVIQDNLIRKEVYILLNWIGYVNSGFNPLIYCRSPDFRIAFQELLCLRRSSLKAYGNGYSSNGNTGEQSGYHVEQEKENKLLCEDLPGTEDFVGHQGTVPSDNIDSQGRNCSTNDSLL

Take `CC(C)(Oc1ccc(CCNC(=O)c2ccc(Cl)cc2)cc1)C(=O)O`: the Potency entry in experiment [1], in experiment [2], in [3], in experiment [4], in experiment [5] and in [6] was “inactive” in each case. For the same compound, the Potency result in experiment [7], in experiment [8], in [9], in experiment [10], in [11] and in experiment [12] was “inactive” each time. Moreover, the Potency entry in experiment [13] is “inactive”.

For the compound `NC1CCCCC1N` (stereo not given), the Potency entry in experiment [1], in experiment [2], in experiment [3], in experiment [4], in [14] and in experiment [5] was “inactive” throughout. Further, the Potency entry in [6], in experiment [7], in experiment [15], in experiment [16], in experiment [17] and in [18] was “inactive” in each case. Also, the Potency result in experiment [19], in experiment [8], in [9], in experiment [10], in experiment [12] and in [13] was “inactive” throughout.

On to `OC1CCCCCCCCCCC1`, for which the Potency entry in experiment [1], in experiment [2], in [3], in experiment [4], in experiment [14] and in [5] was “inactive” each time. Further, the Potency result in experiment [6], in experiment [7], in experiment [15], in experiment [16], in experiment [18] and in experiment [19] was “inactive” in each case. Further, the Potency result in experiment [8], in experiment [9], in [10], in experiment [12] and in [13] was “inactive” in each case. Further, in experiment [17], the Potency was 6.23 µM (active).

Regarding `COC(CC(C)CCCC(C)(C)O)OC` (stereo not given), the Potency entry in [1], in experiment [2], in experiment [3], in experiment [4], in experiment [20] and in experiment [5] was “inactive” each time. Also, the Potency result in [6], in experiment [7], in experiment [15], in experiment [16], in experiment [17] and in experiment [18] was “inactive” in each case. The Potency result in experiment [19], in experiment [8], in [9], in [10] and in experiment [12] was “inactive” throughout.

With `O=C(COc1ccc(Cl)cc1)N1CCN(Cc2ccc3c(c2)OCO3)CC1`, the Potency result in experiment [1], in [2], in experiment [3], in experiment [4], in experiment [5] and in [6] was “inactive” throughout. In addition, the Potency entry in experiment [7], in experiment [19], in [8], in [9], in experiment [10] and in experiment [12] was “inactive” throughout. The Potency entry in experiment [13] is “inactive”. The Potency is 29.8 µM (active) and inactive in experiment [16]; 37.5 µM (active) and inactive in [18].

As to `CC(C=O)Cc1ccc(C(C)(C)C)cc1` (stereo not given), the Potency entry in experiment [1], in experiment [2], in experiment [3], in [4], in experiment [20] and in [14] was “inactive” each time. In addition, the Potency entry in experiment [6], in experiment [7], in experiment [15], in experiment [16], in [17] and in [18] was “inactive” each time. In addition, the Potency result in experiment [19], in [8], in [9], in [10], in experiment [11] and in experiment [12] was “inactive” in each case. Moreover, the Potency entry in experiment [13] was “inactive”.

The values above are taken from PubChem BioAssay (Tox21).
